# In PubChem BioAssay (NCATS):
# Records with an inconclusive call do not appear. Where a call stands in place of a potency, no number is given. Active and inactive are the calls of the source. Unless noted, the call rests on the fitted dose curve; in most records, active means well fitted curve in the direction sought with a large enough effect; inconclusive means small, poorly fitted or top-dose-only effect, or another doubt; inactive means no such curve, though single readings can be large; an effect the other way counts as inactive or inconclusive.
# Assays:
# [1] = Cell Viability - NIH 3T3 (AID 541); conditions: NIH 3T3 cell viability, qHTS; activity change, negative = cytotoxicity: at 92.2 µM (top of the series); further: nearly all actives have a fitted effect of over 25% in size
# In short: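 Luminescent ATP signal (CellTiter-Glo) served as the viability read-out after NIH 3T3 cells were exposed to compounds over a concentration range for 40 hr at 37 °C. Hill-equation modelling of concentration-response data gave AC50.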
# [2] = Cell Viability - H-4-II-E (AID 543); further: nearly all actives have a fitted effect of over 35% in size
# In short: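 Luminescent ATP signal (CellTiter-Glo) served as the viability read-out, with cytotoxicity seen as a concentration-dependent ATP drop. Cells were treated for 40 hours in complete medium. AC50 values derive from Hill-equation modelling.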
# [3] = Cell Viability - LYMP2-001 (AID 921); further: nearly all actives have a fitted effect of over 70% in size
# In short: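 qHTS, 1536-well; lymphoblastoid cells, 24 hr compound, 37 C; ATP by CellTiter-Glo, 30 min RT; luminescence; Hill-fit AC50.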
# [4] = Cell Viability - LYMP2-005 (AID 967)
# In short: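 qHTS viability screen in LYMP2-005 cells: 24 h at 37 C with compound, ATP luminescence via CellTiter-Glo, AC50 from Hill curves.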
# [5] = Cell Viability - LYMP2-010 (AID 981); further: nearly all actives have a fitted effect of over 55% in size
# In short: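 Luminescent ATP signal (CellTiter-Glo) served as the viability read-out. Cells of the human lymphoblastoid line were treated with compound over a concentration range for 24 hours at 37 C, and AC50 values came from Hill-equation modeling.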
# [6] = target: Estrogen receptor (Homo sapiens) (UniProt P03372); experiment: qHTS assay for small molecule antagonists of estrogen receptor alpha signaling (AID 588513; active means well fitted curve in the direction sought with a large enough effect in the signal ratio, with a control signal flat, not every such curve was filed as active; the % refers to the signal ratio)
# Chain of Estrogen receptor (Homo sapiens) (P03372 whole entry, looked up): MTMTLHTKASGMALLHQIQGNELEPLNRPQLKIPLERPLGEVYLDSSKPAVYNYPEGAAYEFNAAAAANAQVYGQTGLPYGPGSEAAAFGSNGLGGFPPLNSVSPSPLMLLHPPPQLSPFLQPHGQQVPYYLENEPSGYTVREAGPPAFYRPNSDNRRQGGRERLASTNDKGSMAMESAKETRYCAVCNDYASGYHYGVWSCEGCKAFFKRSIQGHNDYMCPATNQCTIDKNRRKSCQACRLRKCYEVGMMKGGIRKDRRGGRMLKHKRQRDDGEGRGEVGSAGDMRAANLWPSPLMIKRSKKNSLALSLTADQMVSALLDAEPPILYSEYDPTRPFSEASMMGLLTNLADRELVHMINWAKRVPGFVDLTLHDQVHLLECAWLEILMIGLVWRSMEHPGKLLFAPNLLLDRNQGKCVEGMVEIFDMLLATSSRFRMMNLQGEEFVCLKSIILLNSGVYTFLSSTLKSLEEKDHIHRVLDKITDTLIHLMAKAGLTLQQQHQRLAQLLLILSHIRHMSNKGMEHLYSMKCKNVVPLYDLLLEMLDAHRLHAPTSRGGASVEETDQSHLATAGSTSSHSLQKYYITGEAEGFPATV
# In short: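 Cells were plated at 5000/well and incubated 4 h at 37 C. Compounds were added as 1:2 dilution series, duplicates. 17-beta-estradiol (0.5nM final) was added for 18 h before CCF4 detection.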
# [7] = target: Glucocorticoid receptor (Homo sapiens) (UniProt P04150); experiment: qHTS assay for small molecule antagonists of glucocorticoid receptor signaling (AID 588533; active means well fitted inhibition curve with a large enough effect in the signal ratio, with a control signal flat, not every such curve was filed as active; the % refers to the signal ratio;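 further: cells stimulated with 2 nM dexamethasone as agonist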)
# Chain of Glucocorticoid receptor (Homo sapiens) (P04150 whole entry, looked up): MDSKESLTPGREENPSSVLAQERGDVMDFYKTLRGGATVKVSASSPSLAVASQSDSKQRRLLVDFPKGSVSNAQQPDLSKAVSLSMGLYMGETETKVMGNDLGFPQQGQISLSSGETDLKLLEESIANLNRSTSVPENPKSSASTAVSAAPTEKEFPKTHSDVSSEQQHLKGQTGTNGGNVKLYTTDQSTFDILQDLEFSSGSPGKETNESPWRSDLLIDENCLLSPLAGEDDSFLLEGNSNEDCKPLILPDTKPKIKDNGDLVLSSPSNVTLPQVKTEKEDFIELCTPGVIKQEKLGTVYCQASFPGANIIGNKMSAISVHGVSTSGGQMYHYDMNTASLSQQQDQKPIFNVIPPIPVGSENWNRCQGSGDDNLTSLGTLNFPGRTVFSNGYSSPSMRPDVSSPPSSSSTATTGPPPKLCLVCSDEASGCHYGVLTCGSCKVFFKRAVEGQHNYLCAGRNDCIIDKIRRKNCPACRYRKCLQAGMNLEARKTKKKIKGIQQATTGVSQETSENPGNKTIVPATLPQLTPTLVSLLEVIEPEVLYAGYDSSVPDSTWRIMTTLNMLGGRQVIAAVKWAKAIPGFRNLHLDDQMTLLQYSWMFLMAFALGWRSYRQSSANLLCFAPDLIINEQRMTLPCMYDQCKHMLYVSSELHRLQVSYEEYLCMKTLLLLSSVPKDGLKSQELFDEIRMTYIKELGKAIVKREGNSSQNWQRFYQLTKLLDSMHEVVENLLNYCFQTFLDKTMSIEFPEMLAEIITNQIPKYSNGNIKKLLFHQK
# In short: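 Antagonist-mode qHTS: compound titrations added to GRE-bla HeLa cells, then dexamethasone 2 nM final; 18 h, 37 C. CCF4 FRET fluorescence normalized to dexamethasone and DMSO; IC50 from Hill fit.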
# [8] = target: Peroxisome proliferator-activated receptor delta (Homo sapiens) (UniProt Q03181); experiment: qHTS assay for small molecule agonists of peroxisome proliferator-activated receptor delta signaling (AID 588534; calls by dose curve)
# Chain of Peroxisome proliferator-activated receptor delta (Homo sapiens) (Q03181 whole entry, looked up): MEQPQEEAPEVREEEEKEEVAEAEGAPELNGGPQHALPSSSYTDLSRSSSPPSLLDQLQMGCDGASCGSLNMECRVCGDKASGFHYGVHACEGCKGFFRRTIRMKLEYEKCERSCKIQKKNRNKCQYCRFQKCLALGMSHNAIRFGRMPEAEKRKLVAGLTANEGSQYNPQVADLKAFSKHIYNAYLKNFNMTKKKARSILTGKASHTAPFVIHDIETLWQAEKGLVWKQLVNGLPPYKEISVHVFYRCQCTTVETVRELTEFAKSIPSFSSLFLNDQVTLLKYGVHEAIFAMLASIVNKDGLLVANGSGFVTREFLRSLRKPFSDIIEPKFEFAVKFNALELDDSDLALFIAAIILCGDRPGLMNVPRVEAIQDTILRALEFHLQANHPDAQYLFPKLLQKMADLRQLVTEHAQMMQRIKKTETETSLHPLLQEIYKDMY
# In short: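 Fluorescence from CCF4 substrate cleavage by beta-lactamase reporter, read 2 hrs at RT, measured agonist activity. Compounds were tested with 18 hrs exposure at 37 C. Concentration-response data fitted to Hill equation.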
# [9] = qHTS assay for small molecule antagonists of peroxisome proliferator-activated receptor delta signaling (AID 588535; active means well fitted inhibition curve with a large enough effect in the signal ratio, with a control signal flat, not every such curve was filed as active; the % refers to the signal ratio;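 on max response: cells co-treated with a PPAR-delta agonist as stimulator during compound exposure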); conditions: HEK293T PPARd-UAS-bla, beta-lactamase FRET ratio, 18 h; 460 nm channel
# In short: (§1)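 HEK293T PPAR-delta-UAS-bla cells, 4000/well, 2% charcoal/dextran FBS; 5 h 37 C; cpd titration; 18 h 37 C; CCF4 2 h RT; FI 460/530 nm; Hill fit → IC50, efficacy.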
# [10] = target: Peroxisome proliferator-activated receptor delta (Homo sapiens) (UniProt Q03181); experiment: as above
# In short: as §1
# [11] = qHTS assay for small molecule activators of the p53 signaling pathway (AID 651743; active means well fitted activation curve with a large enough effect in the signal ratio, not every such curve was filed as active; the % refers to the signal ratio); conditions: HCT-116 p53RE-bla, beta-lactamase FRET ratio, 16 h; activation: stronger effect = higher value
# In short: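 Read-out is fluorescence intensity from the LiveBLAzer B/G FRET substrate, added for 2 hours at room temperature after HCT-116 p53RE-bla cells had been incubated with compounds for 16 hours at 37 C.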
# [12] = qHTS assay for environmental chemicals that activate the Aryl hydrocarbon Receptor (AhR) signaling pathway (AID 651777); conditions: 1A2-DRE human hepatoma cells, luciferase, 24 h; activation: stronger effect = higher value; further: nearly all actives have a fitted effect of over 15% in size
# In short: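 Reporter gene assay: hepatoma cells with DRE/CYP1A2-luciferase, 24 hr compound incubation at 37 C, 5% CO2, luminescence after One-Glo (30 min, RT).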
# [13] = Cell Viability - LYMP2-020 (AID 986); further: nearly all actives have a fitted effect of over 55% in size
# In short: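 Luminescent ATP signal (CellTiter-Glo, 30 min at room temperature) is the read-out after 24 h compound treatment of lymphoblastoid cells at 37 C. AC50 values come from Hill-equation fits across concentrations.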
# [14] = target: Bile acid receptor (Homo sapiens) (UniProt Q96RI1); experiment: qHTS assay for small molecule agonists of farnesoid X receptor signaling (AID 588527; calls by dose curve); conditions: HEK293T FXR-UAS-bla, beta-lactamase ratio, 16 h; stronger effect = higher value
# Chain of Bile acid receptor (Homo sapiens) (Q96RI1 whole entry, looked up): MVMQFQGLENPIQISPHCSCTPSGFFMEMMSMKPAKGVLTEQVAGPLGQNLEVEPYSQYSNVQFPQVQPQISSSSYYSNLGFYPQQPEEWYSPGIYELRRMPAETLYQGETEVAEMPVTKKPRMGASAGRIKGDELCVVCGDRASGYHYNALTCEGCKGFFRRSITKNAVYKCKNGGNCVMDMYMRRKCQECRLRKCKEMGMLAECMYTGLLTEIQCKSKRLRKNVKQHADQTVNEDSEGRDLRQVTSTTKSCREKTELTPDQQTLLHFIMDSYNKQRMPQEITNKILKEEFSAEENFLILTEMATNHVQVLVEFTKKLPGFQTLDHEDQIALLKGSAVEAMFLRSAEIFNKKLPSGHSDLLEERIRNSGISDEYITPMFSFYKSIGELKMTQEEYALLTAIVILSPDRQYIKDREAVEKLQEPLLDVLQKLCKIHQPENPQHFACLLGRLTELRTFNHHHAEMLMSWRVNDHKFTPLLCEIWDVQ
# In short: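 FXR-UAS-bla HEK293T cells (10% dialyzed FBS) preincubated 5-7 h at 37 C, then compounds at up to 92 uM for 16 h at 37 C. CCF4 beta-lactamase read-out after 2 h RT. Normalized to chenodeoxycholic acid (100 uM) and DMSO; Hill fit gave EC50 and efficacy.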
# [15] = target: Glucocorticoid receptor (Homo sapiens) (UniProt P04150); experiment: qHTS assay for small molecule agonists of glucocorticoid receptor signaling (AID 588532; active means well fitted curve in the direction sought with a large enough effect in the signal ratio, with a control signal flat; the % refers to the signal ratio); conditions: HeLa MMTV-bla, beta-lactamase ratio, agonist, 18 h; stronger effect = higher value; percent of dexamethasone control, DMSO zero
# In short: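 Using MMTV-bla HeLa cells in medium with 1% stripped FBS and 25 mM HEPES, compounds were titrated and incubated overnight-length (18 h). Beta-lactamase cleavage of CCF4 was quantified by dual-emission fluorescence.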
# [16] = target: Vitamin D3 receptor (Homo sapiens) (UniProt P11473); experiment: qHTS assay for small molecule agonists of vitamin D receptor signaling (AID 588543; calls by dose curve)
# Chain of Vitamin D3 receptor (Homo sapiens) (P11473 whole entry, looked up): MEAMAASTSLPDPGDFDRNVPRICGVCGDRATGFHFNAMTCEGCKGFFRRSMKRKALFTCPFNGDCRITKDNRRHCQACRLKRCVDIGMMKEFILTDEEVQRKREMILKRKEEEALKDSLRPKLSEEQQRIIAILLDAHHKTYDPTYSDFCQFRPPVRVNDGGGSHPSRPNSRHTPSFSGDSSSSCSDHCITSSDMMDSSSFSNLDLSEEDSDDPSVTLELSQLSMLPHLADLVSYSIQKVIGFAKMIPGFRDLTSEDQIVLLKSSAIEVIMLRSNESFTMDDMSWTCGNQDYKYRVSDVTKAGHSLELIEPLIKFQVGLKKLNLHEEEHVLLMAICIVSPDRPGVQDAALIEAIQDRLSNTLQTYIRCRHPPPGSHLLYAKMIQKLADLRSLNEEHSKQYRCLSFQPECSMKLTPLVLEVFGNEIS
# In short: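 qHTS in agonist mode: compound titrations stimulate a VDR-driven β-lactamase reporter in HEK293T cells over 16 h at 37 °C. Response normalized to 50 nM 1α,25-dihydroxyvitamin D3 = 100%, DMSO = 0%; Hill fitting gives EC50 and maximal response.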
# [17] = qHTS assay for small molecule activators of the nuclear factor-kappa B (NF-kB) signaling pathway (AID 651749; active means well fitted activation curve with a large enough effect in the signal ratio; the % refers to the signal ratio); conditions: NF-kB-bla ME-180 cells, beta-lactamase FRET ratio, 16 h; stronger effect = higher value
# In short: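 Readout: beta-lactamase reporter driven by an NF-kB response element, detected fluorescently as loss of FRET. Cells were the ME-180 line, treated 16 hr at 37C with pin-transferred compound.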
# [18] = target: Peroxisome proliferator-activated receptor gamma (Homo sapiens) (UniProt P37231); experiment: qHTS assay for small molecule antagonists of peroxisome proliferator-activated receptor gamma signaling (AID 588537; active means well fitted inhibition curve with a large enough effect in the signal ratio, with a control signal flat, not every such curve was filed as active; the % refers to the signal ratio;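 further: reporter cells co-stimulated with 50 nM rosiglitazone agonist during compound treatment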)
# Chain of Peroxisome proliferator-activated receptor gamma (Homo sapiens) (P37231 whole entry, looked up): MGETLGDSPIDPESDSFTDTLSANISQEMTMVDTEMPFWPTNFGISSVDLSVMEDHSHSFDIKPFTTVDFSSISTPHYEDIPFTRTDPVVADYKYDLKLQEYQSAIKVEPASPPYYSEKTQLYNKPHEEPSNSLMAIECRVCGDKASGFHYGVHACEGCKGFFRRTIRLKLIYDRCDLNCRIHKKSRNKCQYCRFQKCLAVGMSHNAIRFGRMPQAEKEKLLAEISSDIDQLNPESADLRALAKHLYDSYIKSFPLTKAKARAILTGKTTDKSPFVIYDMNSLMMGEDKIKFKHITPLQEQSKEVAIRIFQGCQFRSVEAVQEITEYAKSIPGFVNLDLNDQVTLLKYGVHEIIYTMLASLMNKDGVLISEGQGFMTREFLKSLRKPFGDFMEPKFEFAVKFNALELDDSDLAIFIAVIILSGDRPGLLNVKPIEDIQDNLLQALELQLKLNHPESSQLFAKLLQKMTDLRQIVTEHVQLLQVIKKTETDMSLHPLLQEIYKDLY
# In short: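 Antagonist mode, beta-lactamase reporter in HEK293; charcoal/dextran FBS 1%; 3000 cells/well, 37 C 6-6.5 h; cpd titration + rosiglitazone 50 nM final, 16 h 37 C; CCF4, 2 h RT; 460/530 nm; Hill fit → IC50, efficacy.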
# [19] = target: Thyroid hormone receptor beta (Homo sapiens) (UniProt P10828); experiment: qHTS assay for small molecule agonists of thyroid hormone receptor beta signaling (AID 588545; calls by dose curve)
# Chain of Thyroid hormone receptor beta (Homo sapiens) (P10828 whole entry, looked up): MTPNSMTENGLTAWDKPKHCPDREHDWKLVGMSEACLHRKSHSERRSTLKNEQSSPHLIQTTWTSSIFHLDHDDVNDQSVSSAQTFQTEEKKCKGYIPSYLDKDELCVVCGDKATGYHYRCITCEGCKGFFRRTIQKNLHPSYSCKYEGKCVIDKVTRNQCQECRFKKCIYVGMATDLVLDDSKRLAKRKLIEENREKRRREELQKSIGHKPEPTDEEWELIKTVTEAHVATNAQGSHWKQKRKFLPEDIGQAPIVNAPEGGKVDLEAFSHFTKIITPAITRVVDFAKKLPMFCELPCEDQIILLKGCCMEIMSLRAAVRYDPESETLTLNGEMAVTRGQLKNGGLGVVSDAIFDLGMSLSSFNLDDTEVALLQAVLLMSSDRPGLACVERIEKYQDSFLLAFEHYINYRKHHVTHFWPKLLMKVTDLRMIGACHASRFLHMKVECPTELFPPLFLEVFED
# In short: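 Agonist-mode beta-lactamase reporter assay, HEK 293 cells, 2% charcoal/dextran FBS; cells plated 4 hrs, compound 18 hrs at 37 C, CCF4 2 hrs RT. Normalized to 10 nM T3 (100%) and DMSO (0%); Hill fit gives EC50, efficacy.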
# [20] = qHTS assay for small molecule agonists of the antioxidant response element (ARE) signaling pathway (AID 651741; active means well fitted activation curve with a large enough effect in the signal ratio; the % refers to the signal ratio; further: potency means the concentration at half of the fitted maximal effect)
# In short: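 Quantitative HTS in HepG2 cells stably expressing an ARE-beta-lactamase reporter; 16 h compound exposure at 37 C, followed by 2 h room-temperature incubation with LiveBLAzer B/G FRET substrate and fluorescence measurement.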
SMILES,Potency [1],Potency [2],Potency [3],Potency [4],Potency [5],Potency [6],outcome [7],outcome [8],max response [9],outcome [10],activation [11],activation [12],Potency [13],activation [14],activation [15],outcome [16],activation [17],Potency [18],Potency [19],Potency [20]
CC(C)CC(C)N (stereo not given),inactive,inactive,inactive,inactive,inactive,inactive,inactive,inactive,-20.2%,inactive,-1.88% (inactive),0.111% (inactive),–,–,–,–,–,–,–,–
Cc1cc(Cl)ccc1O,inactive,inactive,inactive,inactive,inactive,–,–,inactive,–,–,-0.272% (inactive),–,inactive,-2.04% (inactive),0.519% (inactive),inactive,0.374% (inactive),–,–,–
C[N+](=O)[O-],inactive,inactive,–,inactive,inactive,inactive,inactive,inactive,3.34%,inactive,-0.263% (inactive),0.25% (inactive),inactive,–,–,inactive,-0.658% (inactive),inactive,–,–
CC(=O)NNc1ccccc1,inactive,inactive,inactive,inactive,inactive,–,–,–,50%,inactive,–,2.76% (inactive),inactive,-3.51% (inactive),–,inactive,–,–,inactive,–
CN(C)N=O,inactive,inactive,inactive,–,–,–,inactive,–,–,–,-2.39% (inactive),0.336% (inactive),inactive,-0.99% (inactive),-2.94% (inactive),inactive,-0.838% (inactive),–,inactive,inactive
FC(Cl)(Cl)Cl,inactive,–,inactive,inactive,inactive,–,inactive,–,–,–,-3.53% (inactive),-1.34% (inactive),inactive,-3.19% (inactive),–,inactive,–,–,inactive,inactive
O=[N+]([O-])c1cc(Cl)c(Cl)cc1Cl,–,inactive,inactive,inactive,inactive,inactive,inactive,inactive,5.75%,inactive,–,-0.111% (inactive),inactive,–,-2.16% (inactive),inactive,–,inactive,inactive,26.6 µM (active)
Cc1ccc(N)cc1C,inactive,inactive,inactive,–,inactive,inactive,–,inactive,3.44%,inactive,–,–,inactive,1.96% (inactive),–,inactive,0.0731% (inactive),–,inactive,–
